{"source": "PubChem BioAssay (NCATS)", "note": "Results filed as inconclusive are left out. Active and inactive are the calls of the source. Calls follow the shape of the dose curve; as a rule, active = well fitted inhibition curve with a large enough effect; inconclusive = small, poorly fitted or top-dose-only effect; inactive = no such curve, though single readings can be large or run the other way.", "data": [{"test_system": "not listed separately", "experiment": "Primary qHTS for inhibitors of nuclear receptor binding SET domain protein 2 (NSD2) in an RCH-ACV wild type WT cells (2C) (AID 1645877); also: nearly all actives have a fitted effect of over 70% in size; also: potency is read from the fitted curve at half-maximal effect", "details": "RCH-ACV NSD2 WT (2C) viability, CellTiter-Glo, 72 h; series mostly up to 44.9 µM", "values": [{"smiles": "O=C(Nc1c(-c2cccs2)nc2ccccn12)c1ccc(Cl)cc1", "Potency": "inactive"}, {"smiles": "CC(C)(C)Nc1nc(Nc2ccc(C(N)=O)cc2)cc(N)c1C#N", "Potency": "1.45 µM (active)"}, {"smiles": "CCCC1(c2ccccc2)NC(=O)N(CC(=O)N(C)Cc2c(F)cccc2Cl)C1=O", "note": "(stereo unspecified)", "Potency": "inactive"}, {"smiles": "CC(C)S(=O)(=O)NC[C@H](C)c1ccc(NC(=O)c2cc(F)cc(F)c2)cc1", "Potency": "inactive"}, {"smiles": "CCc1cccc(CC)c1NC(=O)c1nn(C)c2c1CCc1cnc(Nc3ccc(C(=O)NC4CCN(C)CC4)cc3OC(F)(F)F)nc1-2", "Potency": "1.78 µM (active)"}, {"smiles": "CCCCNc1ccc(-c2ccc(CN3CCOCC3)cn2)c(NC2CCC(O)CC2)c1", "note": "(stereo unspecified)", "Potency": "0.796 µM (active)"}, {"smiles": "Cc1nc(Nc2n[nH]c3c2CN(C(=O)NC(CN(C)C)c2ccccc2)C3(C)C)c2sccc2n1", "note": "(stereo unspecified)", "Potency": "0.0052 µM (active)"}, {"smiles": "O=C(CSc1nc2c(c(=O)n1-c1ccccc1)SCC2)Nc1ccc(-c2ccccc2)cn1", "Potency": "0.0325 µM (active)"}, {"smiles": "C[C@@H](O)[C@H](NC(=O)c1ccc(C#Cc2ccc(CN3CCOCC3)cc2)cc1)C(=O)NO", "Potency": "inactive"}, {"smiles": "COc1ccc(C2=N[C@@H](c3ccc(Cl)cc3)[C@@H](c3ccc(Cl)cc3)N2C(=O)N2CCNC(=O)C2)c(OC(C)C)c1", "Potency": "1.63 µM (active)"}, {"smiles": "N#Cc1c(Oc2ccc(F)c(NC(=O)Cc3cccc(C(F)(F)F)c3)c2)ccc2nc(NC(=O)C3CC3)sc12", "Potency": "1.15 µM (active)"}, {"smiles": "COc1ccccc1NC(=O)OCC1CCN(C(=O)OC(C)(C)C)CC1", "Potency": "inactive"}, {"smiles": "Nc1nc2c(c(N3CCNCC3)n1)CCC1=C2[C@@H]2CCCC[C@@H]2O1", "Potency": "16.3 µM (active)"}, {"smiles": "CNC(=O)c1ccccc1Nc1nc(Nc2ccc(N3CCNCC3)cc2)ncc1Cl", "Potency": "inactive"}, {"smiles": "CC(C)c1nnc(-c2ccc(-c3ccccc3)nc2)n1-c1cccc2nonc12", "Potency": "inactive"}, {"smiles": "CNS(=O)(=O)c1ccccc1Nc1nc(Nc2ccc(N3CCN(C)CC3)cc2OC)ncc1Cl", "Potency": "0.649 µM (active)"}, {"smiles": "COc1ccc2cc(C(C)C(=O)Oc3ccc(C(N)=S)cc3)ccc2c1", "note": "(stereo unspecified)", "Potency": "inactive"}, {"smiles": "CC[C@H](CO)Nc1nc(NCc2ccc(-c3ccccn3)cc2)c2ncn(C(C)C)c2n1", "Potency": "0.23 µM (active)"}, {"smiles": "CC(=O)NCC(=O)N1C2CCC1c1cc(Nc3ncc(C(F)(F)F)c(NC4CCC4)n3)ccc12", "note": "(stereo unspecified)", "Potency": "0.0205 µM (active)"}, {"smiles": "Cc1cc2c(F)c(Oc3ncnn4cc(OCC(C)O)c(C)c34)ccc2[nH]1", "note": "(stereo unspecified)", "Potency": "7.28 µM (active)"}, {"smiles": "CCCC(=O)C1CCN(c2ncnc3c2CN(C(=O)c2ccc(-c4ccccc4)cc2)CC3)CC1", "Potency": "20.5 µM (active)"}, {"smiles": "COc1cc(Br)c(Nc2nc(-c3c(C)nc4ncccn34)cs2)c(Br)c1", "Potency": "2.05 µM (active)"}, {"smiles": "O=C(NCc1ccc(S(=O)(=O)c2cc(F)cc(F)c2)cc1)c1ccc2nccn2c1", "Potency": "inactive"}]}, {"target": "Catechol O-methyltransferase (Homo sapiens) (UniProt P21964)", "sequence (P21964 whole entry, looked up)": "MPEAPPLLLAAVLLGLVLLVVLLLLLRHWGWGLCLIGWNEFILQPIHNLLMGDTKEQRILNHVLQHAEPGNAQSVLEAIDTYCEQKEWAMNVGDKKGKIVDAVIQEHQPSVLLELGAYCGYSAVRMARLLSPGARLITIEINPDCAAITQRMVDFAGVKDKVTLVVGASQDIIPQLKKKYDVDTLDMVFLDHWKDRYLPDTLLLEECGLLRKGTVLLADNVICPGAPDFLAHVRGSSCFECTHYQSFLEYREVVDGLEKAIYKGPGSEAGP", "experiment": "Confirmatory Screen for Target Class Profiling of Small Molecule Inhibitors of Methyltransferases (AID 1745852)", "details": "MTase-Glo luminescence, SAH detection, recombinant enzyme; measured here: COMT max response; stronger effect = lower value", "units": {"activity": "%"}, "values": [{"smiles": "C=C(F)c1sc(CNCCCNc2cc(=O)c3ccccc3[nH]2)c(C)c1Br", "activity": -1.13}, {"smiles": "COc1ccc(C2(O)CCC(N3CC[C@@H](NC(=O)CNC(=O)c4cccc(C(F)(F)F)c4)C3)CC2)cn1", "note": "(stereo partly specified)", "activity": -5.05}, {"smiles": "CNC(=O)c1ccccc1Nc1nc(Nc2ccc(N3CCNCC3)cc2)ncc1Cl", "activity": -21.5}]}]}
